Source: the supplement of paper PMC3484114
± gives the standard deviation.

Each compound was assayed on OVCAR-3-derived ovarian cancer stem-like cells (spheroids) (assay: cell growth relative to untreated control; higher = more growth (less inhibition)). Details: 2.29 µM; 96 h.
Procedure, shortened: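 After trypsin dissociation, OVCAR-3 spheroid-derived stem-like cells were placed in ultra-low attachment 96-well plates at 50,000 cells/mL in stem cell medium and preincubated for 24 h. Treatment at 2.29 uM followed for 96 h at 37°C, 5% CO2, with 4 replicate wells per compound. A 4 h TOX8 resazurin fluorescence read (ex 560/em 590 nm) gave viability, from which percent growth relative to untreated wells was derived after blank subtraction and Grubbs outlier removal.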

| SMILES | cell growth |
| --- | --- |
| C=C(NC(=O)C(=C)NC(=O)c1csc(C2=N[C@@H]3c4csc(n4)C4NC(=O)c5csc(n5)C([C@](C)(O)[C@@H](C)O)NC(=O)[C@H]5CSC(=N5)/C(=C/C)NC(=O)C(C(C)O)NC(=O)c5csc(n5)C3(CC2)NC(=O)[C@H](C)NC(=O)C(=C)NC(=O)C(=C)NC(=O)C(C(C)C)N[C@@H]2C=Cc3c([C@@H](C)O)cc(nc3[C@H]2O)C(=O)OC4C)n1)C(N)=O (some centres undefined) | 56.7 ± 21% |
| CC1=CC(=O)c2cccc(NC3=NCCO3)c21 | 92.8 ± 25% |
| CCOC(=O)c1sc2[n+](c1C)C(=O)/C(=C/c1ccc([N+](=O)[O-])cc1)S2 | 94.2 ± 27% |
| c1ccc(-c2cccc(-c3ccccn3)n2)nc1 | 79.9 ± 17% |
| Oc1[nH]c2ccccc2c1N=Nc1c(F)c(F)c(F)c(F)c1F | 100 ± 13% |
| COC(=O)C1CCC(=O)N1C(c1ccc(OC)cc1)c1cc(OC)c(OC)c(OC)c1 (centres undefined) | 18.5 ± 9.1% |
| COc1cc(NS(C)(=O)=O)ccc1Nc1c2ccccc2nc2ccccc12 | 41.4 ± 12% |
| O=S1(=O)CCN(c2ccccc2CC(c2c[nH]c3ccccc23)c2c[nH]c3ccccc23)CC1 | 104 ± 24% |
| C=C(Cl)C(Cl)(CBr)CCC(Br)C(C)(C)Cl (centres undefined) | 70.7 ± 16% |
| COc1ccc2c(O)c3[n+](cc2c1OC)CCc1cc2c(cc1-3)OCO2 | 103 ± 14% |
| CCN1/C(=C\C(C)=C\c2sc3ccccc3[n+]2CC)Sc2ccccc21 | 31.4 ± 6.9% |
| CC1(C)N=C(N)N=C(N)N1c1ccc(OCCCOc2ccccc2)c(Cl)c1 | 43.6 ± 13% |
| C/C(=N\NC(=S)N(C)C)c1ccccn1.[Cu][Br] | 11.1 ± 5.9% |
| Cc1ccccc1NC(=O)C(=O)C(c1cnc2ccc([N+](=O)[O-])cc2n1)[N+](=O)[O-] (centres undefined) | 112 ± 25% |
| CCC1CN2CCc3cc(OC)c(OC)cc3C2CC1CC1c2cc(OC)c(OC)cc2CCN1C(=O)C(Cc1c[nH]c2ccccc12)NC(=O)OC(C)(C)C (centres undefined) | 94 ± 23% |
| Cc1ccc(CC2(OCCN(C)C)CCC(C(C)(C)C)CC2)cc1 (centres undefined) | 82.2 ± 24% |
| CC1=C(C(=O)NCc2ccccc2)C(c2ccccc2O)C(C(=O)NCc2ccccc2)=C(C)N1 | 76.9 ± 12% |
| COc1ccc2c(NCCCCCCNc3c4ccccc4nc4cc(OC)ccc34)c3ccccc3nc2c1 | 13.9 ± 5.5% |
| O=C(CCc1ccccc1)On1nnc2ccccc2c1=O | 79 ± 18% |
| [Cl][Pt+2][Cl].[NH-]C1CCCCC1[NH-] (centres undefined) | 98.5 ± 28% |

| SMILES | cell growth |
| --- | --- |
| CS(=O)(=O)OCCCCOS(C)(=O)=O | 121 ± 16% |
| CC(=O)N=C1N(/C=C2\C(=O)Oc3ccccc3C2=O)C(=O)/C(=C/c2ccccc2Cl)N1C | 122 ± 43% |
| OCc1ccc(-c2ccc(-c3ccc(CO)s3)o2)s1 | 92.2 ± 21% |
| CC(=O)OCc1cc(=O)n(C)c2c3c4c(cc12)c(C)cc(=O)n4CO3 | 95.1 ± 21% |
| CC(C)=CC1C(C(=O)O)C1(C)C (centres undefined) | 103 ± 37% |
| O=C1Oc2ccccc2C(=O)/C1=C1\C=C(c2ccccc2)SS1 | 158 ± 71% |
| COc1ccc(NC(=O)CC(=O)N2N=C(C)C(N=Nc3ccc(S(=O)(=O)c4ccc(N=NC5C(=O)N(C(=O)CC(=O)Nc6ccc(OC)cc6)N=C5C)cc4)cc3)C2=O)cc1 (centres undefined) | 105 ± 30% |
| COC(=O)c1cc(-c2c[nH]cc2C(=O)OCc2ccccc2)cn1S(=O)(=O)c1ccc(C)cc1 | 140 ± 35% |
| COc1ccccc1/C=C1\Sc2scc(-c3cccc([N+](=O)[O-])c3)[n+]2C1=O | 128 ± 18% |
| COc1cc2c(cc1Oc1ccc(OC)c3c1CC1c4c(cc(OC)c(OC)c4-3)CCN1C)CC1c3c(cc(OC)c(OC)c3-2)CCN1C (centres undefined) | 101 ± 11% |
| CCCCCCCCCCCCCCCC[N+](C)(C)CCl | 104 ± 17% |
| Nc1nc(Cl)nc2c1ncn2[C@H]1C[C@H](O)[C@@H](CO)O1 | 82.7 ± 17% |
| Clc1ccc(-c2c(C3=NCCCN3)nnn2-c2ccc(Cl)cc2)cc1 | 156 ± 57% |
| COc1cc(OC)c(OC)cc1/C=C/c1ccnc2ccccc12 | 75.8 ± 10% |
| Nc1ccccc1N | 88.4 ± 25% |
| NC(=O)C#CC(N)=O | 55.9 ± 13% |
| OC(CN1CCCCC1)c1ccc(/C=C/c2ccc(Cl)cc2)cc1 (centres undefined) | 112 ± 16% |
| Cn1ncc2cc3c(Nc4ccc(Cl)cc4)cccc3nc21 | 8 ± 4.9% |
| O=C1Oc2ccccc2C1C/C(=N\Nc1ccccc1)c1ccccc1O (centres undefined) | 158 ± 100% |
